In PubChem BioAssay AID430 (Sanford-Burnham Center for Chemical Genomics, 2006):
Out of some 63,000 compounds screened, about 1,100 (1.7%) were called active. Rule as the data show it: active = cytotoxicity above about 50%; inactive = the rest. What follows is part of a selection rich in actives, with near analogues and random picks from the rest. Potency and affinity values are given separately.

assay: cytotoxicity in HPDE-C7 cells, cell-based, fluorescence, HTS (AID 430); conditions: HPDE-C7 pancreatic duct cells viability, at 10 µM, stronger effect = higher value;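 also: cells exposed to compound for 48 hours before viability readout; 0% = vehicle and 100% = reference cytotoxic drug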

Row | SMILES | cytotoxicity
1 | O=c1cc(-c2ccccc2)[nH]c2nc3ccccc3n12 | 34.3% (inactive)
2 | CCN(CC)CCCNC(=O)Cn1ncc2c(=O)oc3ccc(C)cc3c21 | 1.6% (inactive)
3 | Cn1nnnc1Sc1nc(-c2cccnc2)nc2ccccc12 | 99.3% (active)
4 | CC(=O)NC(C)C12CC3CC(CC(C(=O)O)(C3)C1)C2 (configuration not stated) | -6.6% (inactive)
5 | COc1ccc(NC(=O)c2ocnc2C)cc1OC | -32.7% (inactive)
6 | Cc1cc(NC(=O)c2cc(-c3ccncc3)nc3c(C)cccc23)no1 | 64.9% (active)
7 | c1ccc(-n2ncc3c(NCc4ccco4)ncnc32)cc1 | 1.4% (inactive)
8 | COC(=O)c1ccc(CSc2nnc(NCc3ccccc3)s2)o1 | -3.1% (inactive)
9 | CCCn1c(SCC(=O)Nc2cccc(C)n2)nnc1-c1ccco1 | -2% (inactive)
10 | CCN(c1cccc(C(F)(F)F)c1)S(=O)(=O)c1ccc2c(c1)CCN2C(=O)C1CC1 | -11.3% (inactive)
11 | COc1ccc(-c2nc(CS(=O)CC(=O)NCc3ccco3)c(C)o2)cc1OC (configuration not stated) | 2.9% (inactive)
12 | Cc1cc(Nc2ccc3ccccc3c2)n2ncnc2n1 | -0.5% (inactive)
13 | O=C(c1ccc(Cn2cc(Cl)cn2)o1)N1CCN(Cc2ccc3c(c2)OCO3)CC1 | 12.9% (inactive)
14 | COc1ccc2[nH]c(=O)c(CN(Cc3nnnn3Cc3ccco3)C3CCCCC3)cc2c1 | 24.6% (inactive)
15 | CC(C)(C)c1ccccc1OCC(=O)NCCC(=O)O | -12.2% (inactive)
16 | CC(C)CCn1nc(C(=O)OC(C)C(=O)NC(N)=O)c2ccccc2c1=O (configuration not stated) | -13.9% (inactive)
17 | Cc1cc(=O)[nH]c2ccccc12 | -2.8% (inactive)
18 | Cc1[nH]nc2c1C(Cc1ccccc1)C(C#N)=C(N)O2 (configuration not stated) | -12.3% (inactive)
19 | CCOc1nc(-c2ccccc2)ccc1-c1noc(-c2cccnc2)n1 | -30.6% (inactive)
20 | COc1ccc(-c2nnc3sc(-c4ccccn4)nn23)cc1 | -5.5% (inactive)
21 | O=S(=O)(c1cccc(-c2nnc(SCc3ccc(Cl)cc3)o2)c1)N1CCCCC1 | -2.9% (inactive)
22 | O=C1CC(c2cccnc2)c2cc3c(cc2N1)OCCO3 (configuration not stated) | 5.1% (inactive)
23 | CC(=O)c1ncnn1CC(=O)c1ccc(Cl)cc1Cl | 13.6% (inactive)

Row | SMILES | cytotoxicity
24 | O=C(Nc1scc(-c2ccc(F)cc2)c1C(=O)O)c1ccco1 | -6.9% (inactive)
25 | CCOCCN1CCN(c2c(C)c(C)nc3cc(-c4cc(OC)cc(OC)c4)nn23)CC1 | 21.4% (inactive)
26 | CC(C)C(OC(=O)c1cc2sccc2n1C)C(=O)NCC1CCCO1 (configuration not stated) | -19.4% (inactive)
27 | CCOC(=O)C1=C(CSc2nc3c(cc2C#N)CCC3)OC(N)=C(C#N)C1c1ccccc1 (configuration not stated) | 101% (active)
28 | CCN1CCN(C(=O)c2ccc3c(c2)N(Cc2ccc(F)cc2)C(=O)c2ccccc2S3=O)CC1 (configuration not stated) | -1.9% (inactive)
29 | CCCCCCOC(=O)C(C#N)c1nc2ccccc2nc1N1CCN(CC)CC1 (configuration not stated) | 12.4% (inactive)
30 | COc1cccc(-c2nc(N3CCCCC3)c3ccccc3n2)c1O | -7.5% (inactive)
31 | Cc1ccc(C)c(N2CCN(C(=O)c3ccc(CS(=O)(=O)c4ccccc4C)o3)CC2)c1 | 55.6% (active)
32 | CCOc1ccccc1C1CC(=O)Nc2cc3c(cc21)OCO3 (configuration not stated) | 59.7% (active)
33 | O=C(NCC(=O)N(c1ccc2c(c1)OCO2)C(C(=O)NC1CCCC1)c1ccncc1)c1ccco1 (configuration not stated) | -5.8% (inactive)
34 | Cc1cc(-c2ccccc2)nc(N2CCN(c3ccccn3)CC2)n1 | 11.2% (inactive)
35 | CCn1c(SC/C=C/c2ccccc2)nnc1-c1cnccn1 | -18.9% (inactive)
36 | COc1cccc(CC(NC(C)=O)C(=O)NC2CCN(c3nc(C)cc(C)c3C#N)CC2)c1 (configuration not stated) | 8.9% (inactive)
37 | Cc1ccc(S(=O)(=O)C(C#N)c2nc3ccccc3nc2N2CC(C)OC(C)C2)cc1C (configuration not stated) | 50% (active)
38 | CCN(CC)S(=O)(=O)c1ccc(Cl)c(C(=O)Nc2nncs2)c1 | 2.1% (inactive)
39 | COC(=O)c1ccc(C(=O)Nc2ccc(N)cc2N)cc1 | -13.9% (inactive)
40 | COc1ccc(N2CCN(c3ncnc4c3cnn4-c3ccc(C)cc3C)CC2)cc1 | 0.4% (inactive)
41 | CS(=O)(=O)N(CC(=O)NCCSCc1cccc(Cl)c1)c1ccc2c(c1)OCO2 | 0.9% (inactive)
42 | Cc1cccc(NC(=O)C2CCCN(S(=O)(=O)c3cccc4cccnc34)C2)c1 (configuration not stated) | -12.3% (inactive)
43 | COc1ccc(CNC(=O)C2CCCN2S(=O)(=O)c2ccccc2)cc1 (configuration not stated) | -10.6% (inactive)
44 | O=C(CSc1nnc(-c2ccco2)o1)NC(=O)C1COc2ccccc2O1 (configuration not stated) | -12.2% (inactive)
45 | O=C(c1cnn2c1NC(c1ccco1)CC2C(F)(F)F)N1CCN(c2cccc(Cl)c2)CC1 (configuration not stated) | 50.2% (active)
46 | O=C(CC1SC(=Nc2ccccc2)N(CCCCO)C1=O)NCc1ccccc1 (configuration not stated) | -10.8% (inactive)

Row | SMILES | cytotoxicity
47 | O=C(OCC#CCSc1nc2ccccc2s1)c1ccco1 | -5.2% (inactive)
48 | Cc1ccc(C)c(OCC(=O)Nc2ccc3c(c2)OCO3)c1 | -6.1% (inactive)
49 | O=C1COc2ccc3ccccc3c2CN1 | -6.8% (inactive)
50 | CCn1c2ccccc2c2nnc(SCC(=O)NC(C(=O)OC)C(C)C)nc21 (configuration not stated) | 0.5% (inactive)
51 | O=C(CSc1nnnn1-c1ccccc1)CSc1nnnn1-c1ccccc1 | -2.1% (inactive)
52 | Cc1ccc(-c2cc(C(=O)N3CCN(c4ncccn4)CC3)c3ccccc3n2)cc1 | 57.3% (active)
53 | CCN(CC)S(=O)(=O)c1ccc(NC(=O)CSc2nnc(-c3ccc(F)cc3)o2)cc1 | -7.7% (inactive)
54 | COc1ccccc1CN1C(=O)CCC1(C)C(=O)NC1CCCCCC1 (configuration not stated) | -12.9% (inactive)
55 | CCOC(=O)c1[nH]c2ccc(OC)cc2c1NC(=O)C(C)N1CCSCC1 (configuration not stated) | 19.3% (inactive)
56 | O=C(Nc1nc2ccccc2n1CCN1CCCC1)c1ccc(Cl)cc1 | 59.6% (active)
57 | CCOc1cc(C(=O)N2CCc3cc(OC)c(OC)cc3C2)ccc1OC(F)F | 82.5% (active)
58 | Cc1ccc2c(c1)c1c(n2CC(O)Cn2c(C)nc3ccccc32)C(=O)CCC1 (configuration not stated) | -12.3% (inactive)
59 | Cc1nn(C)c(C)c1CNC(=O)c1nn2c(c1Cl)NC(c1cccs1)CC2C(F)(F)F (configuration not stated) | -0.2% (inactive)
60 | Cc1nnc(SCC(=O)Nc2cc(C(F)(F)F)ccc2N2CCOCC2)o1 | 12.9% (inactive)
61 | CCOC(=O)C1=C(CSc2nc(C)cc(C)c2C#N)OC(N)=C(C#N)C1c1cccs1 (configuration not stated) | -28.5% (inactive)
62 | CCOC(=O)Nc1ccc2c(c1)N(C(=O)CCN1CCOCC1)c1ccccc1S2=O (configuration not stated) | 85.2% (active)
63 | COc1ccc(NC(=O)c2ccc(Cl)c(S(=O)(=O)N3CCc4ccccc4C3)c2)cn1 | 86.5% (active)
64 | CCOc1ccc(-c2cc(CCCC(=O)NCc3cccnc3)no2)cc1 | -0.4% (inactive)
65 | Fc1ccccc1CSc1ncnc2c1oc1ccccc12 | 5.1% (inactive)
66 | CCCOc1ccc2nc(NC(=O)OC)[nH]c2c1 | 61.4% (active)
67 | O=C(Nc1ccncc1)c1cccc(F)c1 | -0.4% (inactive)
68 | O=C(CN1CCc2ccccc2C1)Nc1ccccc1N1CCCCCC1 | 93.4% (active)
69 | CCOC(=O)CC(=O)CSc1[nH]c(=O)cc(C)c1C#N | -1.4% (inactive)

Row | SMILES | cytotoxicity
70 | Cc1nc(N)sc1-c1csc(Nc2ccccn2)n1 | -12.4% (inactive)
71 | COc1ccc2c(c1)c(C(O)CN1CCC3(CC1)OCCO3)c(C)n2C (configuration not stated) | 9% (inactive)
72 | O=C(CCSc1ccccc1)N1CCOCC1 | 2.9% (inactive)
73 | COc1ccc(C2CC(c3c(O)cc(C)oc3=O)=NCCS2)c(OC)c1 (configuration not stated) | 71.1% (active)
74 | Cn1c(=O)[nH]c(=O)c2c1nc(N1CCOCC1)n2CC(O)COc1ccccc1 (configuration not stated) | -10.9% (inactive)
75 | O=C(CCN1CCN(c2ccccc2F)CC1)Nc1ccccc1F | -8.5% (inactive)
76 | Cc1cc(C)c2ccc(C)[n+]([O-])c2c1O | -4.9% (inactive)
77 | COc1ccc(CCNC(=O)CSc2nnnn2Cc2ccc3c(c2)OCO3)cc1OC | -16.4% (inactive)
78 | O=C1c2ccncc2C(=O)N1C1CCCCC1 | -7.2% (inactive)
79 | COc1cc2c3c(c1)C1(C(=O)N3C(C)(C)C=C2C)C(C#N)=C(N)Oc2cc(O)ccc21 (configuration not stated) | -9.2% (inactive)
80 | Cc1cccc(N2CCN(C(=O)Cc3c(C(=O)O)[nH]c4ccc(Cl)cc34)CC2)c1C | 76.3% (active)
81 | Cc1nn(C)c(C)c1S(=O)(=O)N1CCC(C(=O)NC2CCCCCC2)CC1 | 3.3% (inactive)
82 | O=C(Nc1ccc(Oc2ccc(NC(=O)c3ccco3)c(NC(=O)c3ccco3)c2)cc1)c1ccco1 | 25% (inactive)
83 | CC(=O)N1CCN=C1SCc1ccc(Br)cc1 | 1.6% (inactive)
84 | COC(=O)CSc1nnc(-c2ccccc2OC)o1 | -25.6% (inactive)
85 | CSCSC1=C(C#N)C(c2ccc(Cl)cc2)C(C(C)=O)=C(C)N1 (configuration not stated) | -18.3% (inactive)
86 | CN(C)c1ccc(CN2CCCC(O)C2)cc1 (configuration not stated) | 0.6% (inactive)
87 | Cc1noc(C)c1CSc1nc2ccccc2nc1NS(=O)(=O)c1ccc(Cl)cc1 | 81.1% (active)
88 | COc1ccccc1NC(=O)c1nc[nH]c1C(=O)Nc1ccccc1OC | 17% (inactive)
89 | CC(C)c1nc2oc3c(NCC4CCCO4)ncnc3c2c2c1CCC2 (configuration not stated) | 114% (active)
90 | CC1CC(C)CN(C(=O)C(NS(=O)(=O)c2ccc3c(c2)oc(=O)n3C)C(C)C)C1 (configuration not stated) | 9.9% (inactive)
91 | Cc1c(NC(=O)c2ccc(=O)oc2)c(=O)n(-c2ccccc2)n1C | -6.7% (inactive)
92 | COC(=O)C1=C(N)OC2=C(C(=O)CC(C)(C)C2)C1c1ccoc1 (configuration not stated) | -0.4% (inactive)
